# In ChEMBL document CHEMBL4513216, “Probing the Open Global Health Chemical Diversity Library for Multistage-Active Starting Points for Next-Generation Antimalarials” (ACS Infect Dis, 2020):
# Among all 69,000 compounds or so, about 8,600 (12%) showed an effect of 50% or more. Many of the other results were omitted from the sample, so strong results are more common in it than they were.
# System: Plasmodium berghei
# Assay: Screen against P. berghei liver stage (PbLuc), transformed with Luciferase, at 10uM
# Assay type: functional, HepG2
# Conditions: tested at 10 uM
row,Compound,INHIBITION [%]
1,Cc1cc(C)n(C2CCCN(C(=O)c3cn4cccnc4n3)C2)n1 (stereo not drawn),31.9
2,NC(=O)CN1CCC(c2noc3cc(F)ccc23)CC1,18.7
3,CC(C)(C)C(O)CN1CCN(C(=O)COCC2CC2)CC1 (stereo not drawn),10.6
4,O=S(=O)(c1cn[nH]c1)N1CCC(O)(CN2CCC(F)(F)CC2)C1 (stereo not drawn),-5.452
5,Cc1noc(-c2ccc(N(C)Cc3cccnc3)nc2)n1,28.7
6,O=C(c1cocn1)N1CCC[C@]2(C[C@@H](OCC3CC3)CO2)C1,-2.72
7,O=C(c1cc2c(Cl)cccc2[nH]1)N1CCN(CCc2ccccn2)CC1,56.3
8,O=C(NCc1ccco1)N1CCCCC1c1nc(-c2ccncc2)no1 (stereo not drawn),-31
9,CC(=O)N1CCC2(CC1)CN(C(=O)[C@@H]1CSCN1)c1ccc(Cl)cc12,30.5
10,N#Cc1ccc(CN2CCCN(CCCn3cncn3)CC2)cc1,56.5
11,CCOc1cc(CNC(C)c2sccc2C)ccn1 (stereo not drawn),66.9
12,c1ccc2c(c1)CC(N1CCCC(NCc3cccc4nonc34)C1)C2 (stereo not drawn),41.5
13,Cc1cnc(CN(C)Cc2cc3c(cc2OC(F)F)OCO3)o1,60
14,CCC(C(=O)NCc1nc(C)cc(C(F)(F)F)n1)n1cccn1 (stereo not drawn),8.08
15,Cc1nc(-c2ccc(Cl)cc2)n(CC(=O)NC(C)C)c(=O)c1CCO,61.4
16,CC(C)CN1CCC2(CCN(Cc3nccs3)CC2)C1=O,29
17,NC(=O)C(Nc1ccc(Cl)cc1)c1ccc(F)cc1 (stereo not drawn),4.81
18,COc1ccc(-c2ccccc2CCN)c(OC)c1,-2.9
19,Cn1cc(N2CC3(CCN(Cc4cccs4)CC3)OCC2=O)cn1,-34.9
20,CCn1c2c(ccc1=O)CC(NCc1cnn(C)c1)CC2 (stereo not drawn),12.2
21,CC(NC(=O)CNc1cc2c(cc1Cl)NC(=O)CO2)c1ccco1 (stereo not drawn),17.1
22,Cc1ccc(CN2CC[C@H]3OCC[C@@]3(C(=O)N3CCCO3)C2)s1,23.3
23,CC(C)(C)c1ccc(CN2C[C@H]3CC(O)C[C@H]3C2)c(OCC(N)=O)c1 (stereo partly drawn),-2.85

row,Compound,INHIBITION [%]
1,Cc1nn(CC(=O)N2CCN(Cc3cn(C)nc3C)CC2)cc1Br,51
2,Cc1nc(-c2ccc(CO)cc2)cc(C2CCNCC2)n1,23.9
3,Cc1nc2c(c(NCc3ccccc3)n1)CCN(C(=O)NC(C)C)CC2,66.1
4,NC(=O)C1(CCCc2ccncc2)CCCN1 (stereo not drawn),1.5
5,O=C(c1cnccn1)N1CCN(CC2CC2)c2ncccc2C1,-21.1
6,Cn1ncc2c1CCCN(C(=O)C1CCCC1)C2,22.75
7,O=S1(=O)COCCN1Cc1ccc(F)c(C(F)(F)F)c1,19.4
8,Cc1n[nH]c(C)c1NC(=O)CN1CCCC1c1noc(C2CC2)n1 (stereo not drawn),26.5
9,CC(C)c1nc(CN(C)C2CCCN(c3cccnn3)C2)no1 (stereo not drawn),18.2
10,COC(=O)N1CC(C)=C(C)CN1C(=O)Nc1cccc(Cl)c1,-28.6
11,CN(C)CCCNC(=O)c1cc(Cl)ccc1Cl,4.93
12,CC(NC(=O)NCCCN1CCCCCC1)c1nncn1C (stereo not drawn),30.2
13,Cc1ncc2c(n1)CN(Cc1nc(Cc3ccccc3)no1)CC2,41.2
14,CCCNC(=O)CNc1ccc2c(c1)N(C(=O)OC(C)(C)C)CCC2,87.2
15,COc1ccc(CNC(=O)CCCc2nnc3ccc(OC)nn23)cc1,8.99
16,CCc1nnc2n1CC(CNCc1nc(C)c(C)o1)CC2 (stereo not drawn),-8.22
17,Cc1ccc(CC(=O)N2CCOCC2c2ncon2)cc1 (stereo not drawn),19.4
18,Cc1cccc(CN2C(=O)CO[C@@H]3CN(CCO)C[C@H]32)c1,-9.76
19,CCc1nc(CNC2CCN(S(C)(=O)=O)CC2)cs1,28.3
20,Cc1cc(C(=O)N2CC[C@H]3[C@@H]2CCC(=O)N3c2ccccc2)no1,53.9
21,CNS(=O)(=O)CCn1cc(-c2cc3c(cc2OC)CCC3)nn1,37.3
22,CCc1nnc2n1CCN(C(=O)CCOc1cc(C)ccc1C)C2,-3.19
23,Cn1nc(CN2CCCC2)c2c1CN(C(=O)c1cnccn1)CC2,43.4

row,Compound,INHIBITION [%]
1,COc1ccc(-c2ccnc(C3CCNCC3)c2)cc1,29.2
2,CCC[C@@H]1CN(Cc2cc3c(cc2OC)OCO3)C[C@H]1C(=O)O,35.1
3,Cc1noc(C2(C)CCCN(C(=O)C(C)C)C2)n1 (stereo not drawn),12.8
4,CNC(=O)COC1COC2(CCN(c3ccc(C)nn3)CC2)C1 (stereo not drawn),54.1
5,Cc1cccc(C(=O)Oc2cc(=O)n3cccc(C)c3n2)c1,-51.1
6,CNC(=O)c1ccc(-c2ccc(CNS(=O)(=O)N(C)C)cc2)nc1C,8.12
7,c1ccc(NCc2ccc(Cn3ccnc3)cc2)nc1,6.7
8,CC(C)CC(=O)N1CC(=O)c2sc(Nc3ccc(C#N)cc3)nc2C1,79.7
9,CCOCC1CN(CCc2ccccc2)Cc2c1cnn2C (stereo not drawn),50
10,COc1cc(C)c(C(C)NC(=O)NCCCn2cncn2)cc1OC (stereo not drawn),-19.4
11,Cc1c(C)n(-c2ccccn2)c2nc3c(c(N)c12)CCCC3,67.1
12,Cc1noc(C)c1-c1nc(C2CCCN(C(=O)CN)C2)ccc1CO (stereo not drawn),37.1
13,Cc1c(Br)cnn1CCC(=O)N(C)Cc1c(Cl)cnn1C,32.2
14,Cc1nnc(CN(C)C2CCN(Cc3nnc(C4CCC4)o3)C2)n1C (stereo not drawn),40.9
15,CN1CCOC(C)(C(=O)Nc2nc(C(C)(C)C)cs2)C1 (stereo not drawn),7.5
16,CN(CCCNC(=O)C1CCc2cn[nH]c2C1)c1ccc(F)cc1 (stereo not drawn),31.2
17,Cc1n[nH]c2c1C(c1ccncc1)SCC(=O)N2 (stereo not drawn),23.5
18,Cc1cc(N2CCCN(C(=O)Cc3cccnc3)CC2)ccn1,58.6
19,CCc1cccc(NC(=O)CCC(=O)N(C)Cc2nc(C)c[nH]2)c1,12.8
20,CCOc1ccc(C2CCCN2Cc2nnnn2C2CC2)cc1 (stereo not drawn),48.2
21,COc1ccc(C(C#N)NC(=O)Cc2ccc(F)c(F)c2)c(OC)c1 (stereo not drawn),17.7
22,CC(C)c1nn(C)c(N(C)C)c1CNC1CCCOc2ccccc21 (stereo not drawn),35.4
